The source made the active and inactive calls. Unless noted, no rule for the calls is given here.
Assays:
[1] = A549 cell viability effects, profiling panel, calcein-AM fluorescence, 48 h, basal (AID 1162); conditions: higher = more signal; also: test concentration not given here
[2] = adipocyte viability effects, profiling panel, cell-based, 3T3-L1 adipocytes, calcein-AM fluorescence, 48 h, basal (AID 1163); conditions: 3T3-L1 adipocytes viability, higher = more signal; also: test concentration not given here
[3] = HepG2 cell viability effects, profiling panel, calcein-AM fluorescence, 48 h, basal (AID 1164); conditions: higher = more signal; also: test concentration not given here
[4] = MM1S cell viability effects, profiling panel, calcein-AM fluorescence, 48 h, basal (AID 1165); conditions: higher = more signal;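 also: viability of MM1S multiple myeloma cells under basal unstimulated conditions; test concentration not given here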
[5] = basal RPMI8226 viability, no added stimulus, profiling panel, cell-based, calcein-AM fluorescence, 48 h, PK04 Diversity Set (AID 1166); conditions: RPMI8226 myeloma viability, higher = more signal;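 also: cells grown under basal conditions without added stimulus; test concentration not given here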
[6] = basal HepG2 mitochondrial membrane potential changes, profiling panel, cell-based, JC-1 fluorescence, 24 h, 100 nL compound (AID 1167); conditions: higher = more signal; also: test concentration not given here
[7] = basal 3T3-L1 adipocyte mitochondrial potential changes, profiling panel, cell-based, JC-1 fluorescence, 3T3-L1 adipocytes, 24 h, 100 nL compound (AID 1168); conditions: JC-1 mitochondrial fluorescence, higher = more signal, called active from +8 up or from −8 down; also: test concentration not given here
[8] = basal RPMI8226 mitochondrial membrane potential changes, profiling panel, cell-based, JC-1 fluorescence, 24 h, 100 nL compound (AID 1169); conditions: RPMI8226 myeloma, JC-1 mitochondrial potential fluorescence, higher = more signal; also: test concentration not given here
[9] = basal MM1S mitochondrial membrane potential changes, profiling panel, cell-based, JC-1 fluorescence, 24 h, 100 nL compound (AID 1170); conditions: higher = more signal; also: test concentration not given here
[10] = A549 lung cancer cell viability effects, profiling panel, resazurin fluorescence, 24 h, PK04 Diversity Set (AID 1171); conditions: higher = more signal, called active from +8 up or from −8 down; also: test concentration not given here
[11] = HepG2 liver cancer cell viability effects, profiling panel, resazurin fluorescence, 24 h, PK04 Diversity Set (AID 1172); conditions: higher = more signal; also: test concentration not given here
[12] = basal S. cerevisiae growth modulation, no modifier, primary screen, OD600, strain BY4716, 24 h, basal condition (AID 1173); conditions: OD600, 24 h, higher = more signal, called active from +8 up or from −8 down
[13] = MM1S myeloma cell viability, profiling panel, resazurin fluorescence, basal, 24 h, PK04 Diversity Set (AID 1174); conditions: higher = more signal, called active from +8 up or from −8 down;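 also: MM1S multiple myeloma cell line; test concentration not given here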
[14] = target: Dihydroorotate dehydrogenase (quinone), mitochondrial (Plasmodium falciparum (isolate 3D7)) (UniProt Q08210); assay: PfDHODH enzyme inhibitors, primary screen, biochemical, C-terminal His tag, absorbance 600 nm (AID 1175); conditions: DCIP absorbance 600 nm, higher = more signal, called active from +8 up or from −8 down;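 also: recombinant parasite enzyme with a five histidine tag at its C terminus; test concentration not given here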
[15] = P. aeruginosa biofilm formation inhibitors, primary screen, strain PAO1, LB-PBS medium, absorbance 600 nm (AID 1176); also: test concentration not given here; conditions: P. aeruginosa PAO1 growth/biofilm, A600, 12 h; higher = more signal
[16] = S. cerevisiae RM11-1a growth modifiers, primary screen, strain RM11-1a, OD600, basal, 24 h (AID 1177); conditions: OD600, 24 h, higher = more signal, called active from +8 up or from −8 down;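 also: cultures grown under basal conditions with no added stressor; test concentration not given here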
[17] = E. coli acrAB mutant growth effects, primary screen, E. coli filamentation inducers, strain DRC39, OD650, 24 h (AID 1178); conditions: higher = more signal, called active from +8 up or from −8 down;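 also: growth measured as culture turbidity by optical density at 650 nm; test concentration not given here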
[18] = E. coli acrAB mutant growth effects, primary screen, E. coli filamentation inducers, strain DRC39, OD650, 48 h (AID 1179);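 also: screen aims at cell division blockers that make cells filament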; conditions: E. coli DRC39 delta-acrAB growth, higher = more signal, called active from +8 up or from −8 down
[19] = RPMI8226 myeloma cell viability, profiling panel, resazurin fluorescence, basal, 24 h, PK04 Diversity Set (AID 1180); conditions: higher = more signal;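 also: RPMI8826 multiple myeloma cell line at 5000 cells per well; test concentration not given here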
[20] = target: E3 ubiquitin-protein ligase XIAP (Homo sapiens) (UniProt P98170); assay: XIAP binders, primary screen, biophysical, small-molecule microarray, fluorescence 635 nm (AID 1181); conditions: small-molecule microarray binding, higher = more signal;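 also: score merges 667 nm emission and signal to noise over triplicate slides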
Chain of E3 ubiquitin-protein ligase XIAP (Homo sapiens) (P98170 whole entry, looked up): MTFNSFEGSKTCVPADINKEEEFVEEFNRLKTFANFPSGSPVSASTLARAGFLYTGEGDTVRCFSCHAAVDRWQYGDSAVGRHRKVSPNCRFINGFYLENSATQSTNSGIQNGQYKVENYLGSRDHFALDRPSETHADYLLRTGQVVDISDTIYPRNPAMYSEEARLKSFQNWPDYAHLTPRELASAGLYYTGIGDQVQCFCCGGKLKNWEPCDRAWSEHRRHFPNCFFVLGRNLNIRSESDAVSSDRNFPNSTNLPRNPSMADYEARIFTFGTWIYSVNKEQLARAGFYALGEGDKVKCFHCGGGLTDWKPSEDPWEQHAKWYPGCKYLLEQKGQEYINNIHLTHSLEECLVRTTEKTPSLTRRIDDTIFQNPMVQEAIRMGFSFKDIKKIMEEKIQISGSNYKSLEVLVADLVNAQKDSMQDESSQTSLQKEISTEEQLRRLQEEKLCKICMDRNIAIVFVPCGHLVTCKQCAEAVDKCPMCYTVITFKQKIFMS

Chain of Dihydroorotate dehydrogenase (quinone), mitochondrial (Plasmodium falciparum (isolate 3D7)) (Q08210 whole entry, looked up): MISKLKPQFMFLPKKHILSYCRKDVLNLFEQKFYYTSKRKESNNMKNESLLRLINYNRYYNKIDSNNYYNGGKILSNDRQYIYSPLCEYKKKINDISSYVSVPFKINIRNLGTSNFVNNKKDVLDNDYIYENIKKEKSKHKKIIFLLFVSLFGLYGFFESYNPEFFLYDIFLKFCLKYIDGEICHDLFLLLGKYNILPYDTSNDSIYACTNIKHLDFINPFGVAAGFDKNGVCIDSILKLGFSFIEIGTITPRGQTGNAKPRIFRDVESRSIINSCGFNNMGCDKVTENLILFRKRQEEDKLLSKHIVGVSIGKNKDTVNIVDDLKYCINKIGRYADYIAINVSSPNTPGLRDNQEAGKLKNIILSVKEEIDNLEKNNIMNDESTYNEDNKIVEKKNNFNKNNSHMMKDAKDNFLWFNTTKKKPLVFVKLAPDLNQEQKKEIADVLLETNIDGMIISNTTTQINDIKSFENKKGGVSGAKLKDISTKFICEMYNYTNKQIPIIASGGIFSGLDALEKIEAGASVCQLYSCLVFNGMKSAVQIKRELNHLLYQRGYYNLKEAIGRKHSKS

| SMILES | z-score [1] | z-score [2] | z-score [3] | z-score [4] | z-score [5] | z-score [6] | z-score [7] | z-score [8] | z-score [9] | z-score [10] | z-score [11] | z-score [12] | z-score [13] | composite z-score [14] | z-score [15] | z-score [16] | z-score [17] | z-score [18] | z-score [19] | composite z-score [20] |
| --- | --- | --- | --- | --- | --- | --- | --- | --- | --- | --- | --- | --- | --- | --- | --- | --- | --- | --- | --- | --- |
| [N-]=[N+]=NCc1ccccc1C[C@@]1(C(=O)N2CCCCC2)N=C(c2ccc(OCCCO)cc2)O[C@@H]1c1ccccc1N=[N+]=[N-] | -0.0222 | 1.03 | 0.471 | -3.11 | -3.21 | 0.821 | 0.636 (inactive) | -1.25 | -1.14 | 0.0861 (inactive) | 0.226 | 0.146 (inactive) | -0.964 (inactive) | 0.42 (inactive) | 0.509 (inactive) | 1.41 (inactive) | 0.878 (inactive) | -0.0021 (inactive) | -0.892 | 0.0694 |
| COC(=O)[C@@]1(Cc2ccccc2)[C@H]2c3cc(C(=O)N4CCCC4)n(Cc4cc(F)cc5c4OCOC5)c3C[C@H]2CN1C(=O)c1ccccc1 | -0.927 | -0.888 | 0.162 | 0.464 | -0.0133 | 3.48 | 0.0248 (inactive) | -0.0359 | -0.977 | -0.522 (inactive) | -0.0185 | 0.978 (inactive) | -0.523 (inactive) | -0.354 (inactive) | 0.122 (inactive) | -0.0989 (inactive) | -0.599 (inactive) | -0.37 (inactive) | -0.312 | 0.392 |
| CC(C)(C)OC(=O)CC[C@]1(C(=O)NCCN2CCOCC2)N=C(c2ccc(OCCCO)cc2)O[C@H]1c1ccccc1N=[N+]=[N-] | -0.877 | 0.303 | 0.309 | -0.603 | -0.711 | 1.27 | 1.21 (inactive) | -0.683 | -0.961 | -0.201 (inactive) | -0.0231 | -0.893 (inactive) | -1.28 (inactive) | 0.255 (inactive) | 0.494 (inactive) | -0.279 (inactive) | 0.23 (inactive) | -0.635 (inactive) | -0.565 | -0.16 |
| C=CCN1C(=O)[C@@]2(CCC(=O)OC(C)(C)C)N=C(c3ccc(OCCCO)cc3)O[C@H]2c2ccccc21 | -1.22 | 0.28 | -2.35 | -3.59 | -3.97 | -1.62 | 2.8 (inactive) | -1.19 | -2.57 | -1.66 (inactive) | -0.648 | -1.23 (inactive) | -3.26 (inactive) | 0.407 (inactive) | 1.77 (inactive) | -0.169 (inactive) | 0.636 (inactive) | -0.242 (inactive) | -4.47 | 0.21 |
| CCOC(=O)[C@H]1C/C=C/C[C@H](C(=O)OCC)C(=O)O[C@H]2[C@@H](OC)O[C@H](CO)[C@@H](OC(=O)Nc3ccc(OC)cc3)[C@@H]2OC1=O | 2.98 | 0.202 | 1.12 | -0.465 | -0.274 | 1.89 | 1.84 (inactive) | -0.292 | -0.998 | -1.29 (inactive) | -1.45 | -0.0211 (inactive) | -2.07 (inactive) | 0.214 (inactive) | 0.979 (inactive) | 0.864 (inactive) | 0.391 (inactive) | 1.25 (inactive) | -1.08 | 0.191 |
| COCCOC(=O)N1C(=O)[C@@]2(c3cc(C#CC4(O)CCCCCC4)ccc31)[C@H](C(N)=O)[C@H]1C(=O)O[C@H](c3ccccc3)[C@H](c3ccccc3)N1[C@@H]2c1ccccc1OCCO | -1.86 | 0.73 | -4.88 | -3.42 | -4.59 | -2.32 | 1.57 (inactive) | -1.17 | -1.7 | -2.63 (inactive) | -1.85 | 0.707 (inactive) | -7.01 (inactive) | 1.34 (inactive) | 1.68 (inactive) | 2.26 (inactive) | -0.735 (inactive) | -0.719 (inactive) | -6.48 | -0.229 |
| C=C(COC)/C(=C/C[C@@H](OC(=O)c1ccncc1)c1ccc(OCCO)cc1)c1cnc2ccccc2c1 | 0.101 | 1.48 | -0.0465 | -0.289 | -0.594 | 1.86 | -0.892 (inactive) | 0.674 | 0.464 | 0.549 (inactive) | 0.564 | -1.17 (inactive) | 0.354 (inactive) | -6.09 (inactive) | -0.0221 (inactive) | -0.0819 (inactive) | 0.595 (inactive) | 0.436 (inactive) | 0.621 | 0.0566 |
| COc1c(C)cc(-c2cc3c(c(-c4ccccc4)n2)[Si](C(C)C)(C(C)C)OC3)cc1C | 0.33 | -0.182 | -0.43 | -1.51 | -0.515 | -0.759 | -0.00733 (inactive) | 0.00523 | 0.486 | 0.51 (inactive) | 0.0316 | 0.256 (inactive) | 0.416 (inactive) | -0.149 (inactive) | 0.173 (inactive) | -0.741 (inactive) | 0.762 (inactive) | 0.319 (inactive) | 0.798 | 0.205 |
